CYP2C9 activ: human CYP2C9 activators, primary screen, biochemical, luminescence | recombinant CYP2C9, luciferin-H conversion; hits give high values; factor 1 = untreated enzyme, 0 = blocked | activation factor at 5 µM | 96,000 tested, 1.4% active;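 active = activation factor of 2 or more for CYP2C9 at a 5 µM dose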
Target sequence (P11712 whole entry, looked up): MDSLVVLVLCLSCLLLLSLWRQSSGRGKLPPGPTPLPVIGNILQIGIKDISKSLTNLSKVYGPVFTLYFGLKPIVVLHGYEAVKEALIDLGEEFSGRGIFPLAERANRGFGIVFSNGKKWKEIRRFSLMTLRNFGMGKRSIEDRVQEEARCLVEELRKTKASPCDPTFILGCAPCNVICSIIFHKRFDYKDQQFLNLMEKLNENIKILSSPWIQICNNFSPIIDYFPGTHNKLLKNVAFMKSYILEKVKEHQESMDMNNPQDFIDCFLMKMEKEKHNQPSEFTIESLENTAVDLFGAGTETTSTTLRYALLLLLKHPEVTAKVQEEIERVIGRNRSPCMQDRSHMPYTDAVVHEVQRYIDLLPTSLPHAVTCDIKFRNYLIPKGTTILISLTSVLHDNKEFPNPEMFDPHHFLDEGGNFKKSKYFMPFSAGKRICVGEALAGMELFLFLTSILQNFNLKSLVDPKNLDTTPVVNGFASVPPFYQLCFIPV
sEH activator: soluble epoxide hydrolase activators, primary screen, biochemical, human sEH; 91,000 tested, 0.04% active; AID 717, 2007; activation, % at 2 µM; purified human sEH enzymatic activity, activator screen; Bifunctional epoxide hydrolase 2 (Homo sapiens), P34913; in the data active = activation above about 37%
CYP2C9 inhib: blockers of cytochrome P450 2C9 activity – biochemical, luminescence, ADME assay, primary screen | 96,000 tested, 20% active | P11712 | inhibition, % at 5 µM | CYP2C9 Supersomes, luciferin-H conversion;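 active = blocking of liver enzyme CYP2C9 beyond about 50% at 5 µM, limit read from the data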
CYP2C19 act: human CYP2C19 activators, primary screen, biochemical, luminescence | Cytochrome P450 2C19 (Homo sapiens), P33261 | recombinant CYP2C19, luciferin-H EGE luminescence; hits give high values; 0 = fully inhibited enzyme, 1 = untreated enzyme | activation factor at 5 µM | 96,000 tested, under 10 active | AID 1025, 2008;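 active = activation factor of at least 2 at 5 µM in the primary screen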
sEH inh: soluble epoxide hydrolase inhibitors, primary screen, biochemical, human sEH; Bifunctional epoxide hydrolase 2 (Homo sapiens), P34913; 91,000 tested, 0.34% active; recombinant human sEH enzymatic activity assay; inhibition, % at 2 µM; AID 707, 2007; in the data active = inhibition above about 80%
CYP2C19 inh: blockers of cytochrome P450 2C19 activity – biochemical, luminescence, ADME assay, primary screen; 96,000 tested, 21% active; CYP2C19 Supersomes, luciferin-H EGE luminescence, 30 min; inhibition, % at 5 µM; P33261;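 active = CYP2C19 inhibition above a set limit at 5 µM in the primary screen, cut at about 50% in these data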
A number is an active result. The list is not random: actives were taken first. Their share in the collection is about 27%.

For O=S(=O)(c1ccc2nc(-c3ccco3)c(-c3ccco3)nc2c1)N1CCOCC1 the results were CYP2C9 activ inactive, sEH activator inactive, CYP2C9 inhib 91, CYP2C19 act inactive, sEH inh inactive and CYP2C19 inh inactive.
CCOC(=O)c1cc(C#N)c(Oc2ccccc2)nc1-c1ccccc1 was read as CYP2C9 activ inactive, sEH activator inactive, CYP2C9 inhib inactive, CYP2C19 act inactive, sEH inh inactive and CYP2C19 inh inactive.
`COC(=O)c1ccccc1NC(=O)c1ccccc1N(C)S(C)(=O)=O` gave CYP2C9 activ inactive, sEH activator inactive, CYP2C9 inhib inactive, CYP2C19 act inactive, sEH inh inactive and CYP2C19 inh 50.
`O=C(CN1CCCCCC1)N1c2ccccc2C=Cc2ccccc21` gave CYP2C9 activ inactive, sEH activator inactive, CYP2C9 inhib inactive, CYP2C19 act inactive, sEH inh inactive and CYP2C19 inh 51.
Screening COC(=O)c1ccccc1NC(=O)C1CCCC1 returned CYP2C9 activ inactive, sEH activator inactive, CYP2C9 inhib inactive, CYP2C19 act inactive, sEH inh inactive and CYP2C19 inh 57.
`O=C1CC(N2CCN(c3ccc(S(=O)(=O)N4CCOCC4)cc3)CC2)C(=O)N1Cc1ccccc1` (centres undefined) gave CYP2C9 activ inactive, sEH activator inactive, CYP2C9 inhib inactive, CYP2C19 act inactive, sEH inh inactive and CYP2C19 inh inactive.
For CC(C)(C)NC(=O)c1ccc2c(c1)N(CC(=O)N1CCN(c3ccc(F)cc3)CC1)C(=O)C(C)(C)O2 the results were CYP2C9 activ inactive, sEH activator inactive, CYP2C9 inhib 60, CYP2C19 act inactive, sEH inh inactive and CYP2C19 inh 79.
For Cc1ccc2oc(C(=O)Nc3c(C)n(C)n(-c4ccccc4)c3=O)c(C)c2c1 the results were sEH activator inactive and sEH inh inactive.
COc1cc(OC)c(C2N(c3ccc(Cl)cc3)C(=O)C3CCCN32)cc1OC (centres undefined) was read as CYP2C9 activ inactive, sEH activator inactive, CYP2C9 inhib inactive, CYP2C19 act inactive, sEH inh inactive and CYP2C19 inh inactive.
For CCOC(=O)COc1ccccc1C1Nc2ccccc2C(=O)N1c1cccc(Cl)c1 (centres undefined) the results were CYP2C9 activ inactive, sEH activator inactive, CYP2C9 inhib inactive, CYP2C19 act inactive, sEH inh inactive and CYP2C19 inh 64.2.
For CCn1ncc(C2=NOC(C(=O)NCc3ccc(Cl)cc3)C2)c1C (centres undefined) the results were CYP2C9 activ inactive, CYP2C9 inhib 50.2, CYP2C19 act inactive and CYP2C19 inh 66.5.
For N#Cc1nc(COc2cccc(Cl)c2)oc1N1CCN(c2ccccc2)CC1 the results were CYP2C9 activ inactive, sEH activator inactive, CYP2C9 inhib 57.0, CYP2C19 act inactive, sEH inh inactive and CYP2C19 inh inactive.
For CC(C(=O)N1CCN(c2ccc(Cl)cc2)CC1)c1ncc(C(F)(F)F)cc1Cl (centres undefined) the results were CYP2C9 activ inactive, sEH activator inactive, CYP2C9 inhib inactive, CYP2C19 act inactive, sEH inh inactive and CYP2C19 inh 52.
`Clc1ccc(C2=CSC3=NCCN23)cc1Cl` gave CYP2C9 activ inactive, sEH activator inactive, CYP2C9 inhib inactive, CYP2C19 act inactive, sEH inh inactive and CYP2C19 inh 71.3.
Cc1ccc(NCCC(=O)c2cccs2)cc1Cl was read as CYP2C9 activ inactive, sEH activator inactive, CYP2C9 inhib inactive, CYP2C19 act inactive, sEH inh inactive and CYP2C19 inh inactive.
For O=C1c2ccccc2C(=O)C1c1ccnc2ccccc12 the results were sEH activator inactive and sEH inh inactive.
C=CCN(CC=C)S(=O)(=O)c1ccc2nsnc2c1 was read as CYP2C9 activ inactive, CYP2C9 inhib inactive, CYP2C19 act inactive and CYP2C19 inh inactive.
Screening Cc1c(NS(=O)(=O)c2cccc(C(=O)NCc3ccncc3)c2)c(=O)n(-c2ccccc2)n1C returned CYP2C9 activ inactive, sEH activator inactive, CYP2C9 inhib inactive, CYP2C19 act inactive, sEH inh inactive and CYP2C19 inh inactive.
For CCN(CC)CCCNc1oc(-c2ccc(OC)c(OC)c2)nc1C#N the results were CYP2C9 activ inactive, sEH activator inactive, CYP2C9 inhib inactive, CYP2C19 act inactive, sEH inh inactive and CYP2C19 inh inactive.
Screening O=C(Nc1ccc(N2CCOCC2)cc1)c1cccnc1 returned sEH activator inactive and sEH inh inactive.
Screening O=C(Nc1cccc(C(F)(F)F)c1)c1cnc2n(c1=O)CCS2 returned CYP2C9 activ inactive, sEH activator inactive, CYP2C9 inhib inactive, CYP2C19 act inactive, sEH inh inactive and CYP2C19 inh inactive.
CCNc1nc(SC)nc(N(C#N)CC(=O)OC)n1 was read as CYP2C9 activ inactive, sEH activator inactive, CYP2C9 inhib inactive, CYP2C19 act inactive, sEH inh inactive and CYP2C19 inh inactive.
`Oc1ccc(N2CCN(c3ncnc4sc5c(c34)CCC5)CC2)cc1` gave CYP2C9 activ inactive, CYP2C9 inhib inactive, CYP2C19 act inactive and CYP2C19 inh inactive.
For COC(=O)C1=C(C)N(c2ccccc2)/C(=C/c2cccs2)C1=O the results were CYP2C9 activ inactive, sEH activator inactive, CYP2C9 inhib inactive, CYP2C19 act inactive, sEH inh inactive and CYP2C19 inh inactive.
Screening COCCN(C(=O)Nc1ccccc1)c1ccccc1C returned sEH activator inactive and sEH inh inactive.
Screening Cc1nnsc1C(=O)Nc1ccc(Cl)cc1Cl returned CYP2C9 activ inactive, sEH activator inactive, CYP2C9 inhib inactive, CYP2C19 act inactive, sEH inh inactive and CYP2C19 inh inactive.
Screening CC(C)Cn1c(-c2csc3ccccc23)n[nH]c1=S returned CYP2C9 activ inactive, sEH activator inactive, CYP2C9 inhib inactive, CYP2C19 act inactive, sEH inh inactive and CYP2C19 inh 77.6.
Cc1ccc(C)c(Cn2nnc3c(=O)[nH]c(C4CCCN(C(=O)C5CCCCC5)C4)nc32)c1 (centres undefined) was read as CYP2C9 activ inactive, sEH activator inactive, CYP2C9 inhib 89, CYP2C19 act inactive, sEH inh inactive and CYP2C19 inh 73.
For N=c1c(C(=O)NCc2ccc3c(c2)OCO3)cc2c(=O)n3ccccc3nc2n1Cc1cccnc1 the results were CYP2C9 activ inactive, CYP2C9 inhib 67.3, CYP2C19 act inactive and CYP2C19 inh inactive.

Bioassay records as filed in PubChem.
